Common to all, as to details: treatment time: 24 h
Assay [1] relates to A549-ACTB-RAB5A. The assay can be described thus: phenotypically active (imaging signature differs from DMSO and reproducible) at any of 0.3-9 uM (binary (1 = active, 0 = inactive)); higher = active. The essentials: (§1)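 After 24 h at 0.3, 1, 3 or 9 µM, with four wells per treatment, fifteen gene-edited A549, HepG2 and WPMY1 reporter lines carrying BFP, GFP and RFP/FusionRed were imaged live. Each well's live-cell features were expressed relative to solvent control wells. Deviation required ≥3 of 4 wells past the 95th percentile of control Euclidean distances, and reproducibility a median replicate Pearson correlation over the 95th percentile of non-replicates. Phenotypic activity rested on both.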

The subject of the next assay is A549-CANX-COX4. The description is as above. The method in brief:
as §1

The subject of assay [2] is A549-GM130-SQSTM1. Described as above. The method in brief: as §1
In another assay the test system is A549-TP53BP1-CLTA. The description is as above. The method in brief:
as §1

The test system of assay [3] is A549-TUBA1B-RELA. Described as above. The essentials: as §1
Another assay concerns HepG2-ACTB-RAB5A. Described as above. The method in brief:
as §1

Assay [4] deals with HepG2-CANX-COX4. The description is as above. The essentials:
as §1

The test system of another assay is HepG2-GM130-SQSTM1. The assay is described as above. The essentials:
as §1

Assay [5] concerns HepG2-TP53BP1-CLTA. The assay is described as above. The essentials: as §1
Another assay concerns HepG2-TUBA1B-RELA. The description is as above. The method in brief:
as §1

For a further assay, the system named is WPMY1-ACTB-RAB5A. The description is as above. The essentials: as §1
In the next assay the test system is WPMY1-CANX-COX4. The description is as above. The essentials:
as §1

For a further assay, the system named is WPMY1-GM130-SQSTM1. The assay is described as above. The method in brief: as §1
For a further assay, the system named is WPMY1-TP53BP1-CLTA. The description is as above. The essentials: as §1
A further assay relates to WPMY1-TUBA1B-RELA. The assay is described as above. The essentials:
as §1

The subject of assay [6] is A549-ACTB-RAB5A. The assay can be described thus: lowest phenotypically active concentration; higher = less potent. The essentials: as §1
For assay [7], the system named is A549-GM130-SQSTM1. Described as above. The method in brief: as §1
The subject of assay [8] is A549-TUBA1B-RELA. Described as above. The essentials: as §1
The subject of assay [9] is HepG2-CANX-COX4. The description is as above. The method in brief: as §1
Assay [10] deals with HepG2-TP53BP1-CLTA. Described as above. The essentials: as §1

Where a name gives a salt, the structure may show the parent alone.

Turning to `c1cncc(C2CC3CCN2CC3)c1` (stereo not given) [RJR 2429 dihydrochloride], the phenotypically active in the assay with A549-ACTB-RAB5A [1], in the assay on A549-CANX-COX4, in the assay with A549-GM130-SQSTM1 [2], in the assay on A549-TP53BP1-CLTA, in the assay on A549-TUBA1B-RELA [3] and in the assay with HepG2-ACTB-RAB5A was 0 (inactive) each time. The phenotypically active with HepG2-CANX-COX4 [4], in the assay with HepG2-GM130-SQSTM1, with HepG2-TP53BP1-CLTA [5], in the assay with HepG2-TUBA1B-RELA, in the assay on WPMY1-ACTB-RAB5A and in the assay with WPMY1-CANX-COX4 was 0 (inactive) throughout. The phenotypically active with WPMY1-GM130-SQSTM1, in the assay on WPMY1-TP53BP1-CLTA and in the assay on WPMY1-TUBA1B-RELA was 0 (inactive) in each case.
For `NC(=S)N/N=C/c1coc2ccccc2c1=O`, the phenotypically active in the assay on A549-ACTB-RAB5A [1], with A549-CANX-COX4, in the assay on A549-GM130-SQSTM1 [2], with A549-TP53BP1-CLTA, in the assay with A549-TUBA1B-RELA [3] and with HepG2-ACTB-RAB5A was 0 (inactive) throughout. The phenotypically active in the assay on HepG2-CANX-COX4 [4], in the assay with HepG2-GM130-SQSTM1, with HepG2-TP53BP1-CLTA [5], in the assay with HepG2-TUBA1B-RELA, in the assay on WPMY1-ACTB-RAB5A and in the assay on WPMY1-CANX-COX4 was 0 (inactive) in each case. Further, the phenotypically active in the assay with WPMY1-GM130-SQSTM1, in the assay on WPMY1-TP53BP1-CLTA and in the assay on WPMY1-TUBA1B-RELA was 0 (inactive) in each case.
As for `CC[N+](CC)(CCCNC1=CC(=O)C(NCCC[N+](CC)(CC)Cc2ccccc2)=CC1=O)Cc1ccccc1` [Benzoquinonium dibromide], the phenotypically active with A549-ACTB-RAB5A [1], in the assay with A549-CANX-COX4, with A549-GM130-SQSTM1 [2], in the assay with A549-TP53BP1-CLTA, in the assay on A549-TUBA1B-RELA [3] and in the assay on HepG2-ACTB-RAB5A was 0 (inactive) in each case. Moreover, the phenotypically active in the assay with HepG2-CANX-COX4 [4], in the assay with HepG2-GM130-SQSTM1, in the assay with HepG2-TP53BP1-CLTA [5], with HepG2-TUBA1B-RELA, in the assay with WPMY1-ACTB-RAB5A and in the assay on WPMY1-CANX-COX4 was 0 (inactive) in each case. Also, the phenotypically active in the assay on WPMY1-GM130-SQSTM1, with WPMY1-TP53BP1-CLTA and in the assay on WPMY1-TUBA1B-RELA was 0 (inactive) throughout.
As for `CCC1(CC)C(=O)NC(=O)N(C)C1=O` [metharbital], the phenotypically active with A549-ACTB-RAB5A [1], with A549-CANX-COX4, with A549-GM130-SQSTM1 [2], in the assay with A549-TP53BP1-CLTA, with A549-TUBA1B-RELA [3] and in the assay with HepG2-ACTB-RAB5A was 0 (inactive) each time. The phenotypically active with HepG2-CANX-COX4 [4], in the assay on HepG2-GM130-SQSTM1, in the assay on HepG2-TP53BP1-CLTA [5], in the assay on HepG2-TUBA1B-RELA, with WPMY1-ACTB-RAB5A and with WPMY1-CANX-COX4 was 0 (inactive) throughout. For the same compound, the phenotypically active in the assay on WPMY1-GM130-SQSTM1, in the assay with WPMY1-TP53BP1-CLTA and with WPMY1-TUBA1B-RELA was 0 (inactive) in each case.
Consider `CNC(=O)Oc1ccc2c(c1)[C@]1(C)CCN(C)O[C@@H]1N2C` [Geneserine], for which the phenotypically active with A549-ACTB-RAB5A [1], with A549-CANX-COX4, in the assay with A549-GM130-SQSTM1 [2], in the assay on A549-TP53BP1-CLTA, in the assay with A549-TUBA1B-RELA [3] and in the assay on HepG2-ACTB-RAB5A was 0 (inactive) each time. The phenotypically active in the assay with HepG2-CANX-COX4 [4], in the assay on HepG2-GM130-SQSTM1, in the assay on HepG2-TP53BP1-CLTA [5], with HepG2-TUBA1B-RELA, in the assay on WPMY1-ACTB-RAB5A and in the assay on WPMY1-CANX-COX4 was 0 (inactive) in each case. Further, the phenotypically active in the assay on WPMY1-GM130-SQSTM1, with WPMY1-TP53BP1-CLTA and with WPMY1-TUBA1B-RELA was 0 (inactive) each time.
With `Cc1cc2c(C(C)C)c(O)c(O)c(C=O)c2c(O)c1-c1c(C)cc2c(C(C)C)c(O)c(O)c(C=O)c2c1O` [gossypol], the “lowest phenotypically active concentration” value in the assay with A549-ACTB-RAB5A [6] came out at 3 µM; in the assay with A549-GM130-SQSTM1 [7] it was 3 µM; in the assay with A549-TUBA1B-RELA [8], 9 µM; with HepG2-CANX-COX4 [9], 9 µM; in the assay with HepG2-TP53BP1-CLTA [10] it was 9 µM. In addition, the phenotypically active in the assay on A549-ACTB-RAB5A [1], in the assay with A549-CANX-COX4, in the assay with A549-GM130-SQSTM1 [2], in the assay on A549-TP53BP1-CLTA, in the assay with A549-TUBA1B-RELA [3] and in the assay on HepG2-ACTB-RAB5A was 1 (active) throughout. For the same compound, the phenotypically active with HepG2-CANX-COX4 [4], in the assay on HepG2-GM130-SQSTM1, in the assay on HepG2-TP53BP1-CLTA [5], in the assay on HepG2-TUBA1B-RELA, in the assay on WPMY1-ACTB-RAB5A and in the assay on WPMY1-CANX-COX4 was 1 (active) throughout. In addition, the phenotypically active with WPMY1-GM130-SQSTM1, in the assay with WPMY1-TP53BP1-CLTA and in the assay on WPMY1-TUBA1B-RELA was 1 (active) each time.

(Values after the supplement of paper PMC7411054.)
